Molecules are shown by their SMILES. Calls of active or inactive are those of the source. The calls were made as follows: active = hit-call score of the fitted dose curve at least 0.9, where 1 is the maximum; inactive = score below 0.9.

From PubChem BioAssay (EPA / NIEHS) come the findings set out here.

Read-out in the assay: DNA damage-inducible transcript 3 (DDIT3), DDIT3 (gene 1649)
The experiment in a line: LTEA_HepaRG_DDIT3: Life Technologies and Expression Analysis (LTEA) Assay for DNA damage-inducible transcript 3 (DDIT3) using HepaRG (AID 2283488). The note with it: mRNA level, 48 h; actives raise or lower the signal. The procedure: LTEA_HepaRG is a cell based, multiplexed-readout assay that uses HepaRG, a human liver cell line, with measurements taken at 48 hours after chemical dosing on a 96-well plate.LTEA_HepaRG_DDIT3 is one of 102 assay component(s) measured in the LTEA HepaRG cell culture assay. It is a marker of Oxidative Stress.Data from the assay component LTEA_HepaRG_DDIT3 was analyzed into 1 endpoint. This assay endpoint, LTEA_HepaRG_DDIT3, was analyzed with bidirectional fitting relative to DMSO as the negative control and baseline of activity. Using a type of inducible reporter, measures of mRNA induction for gain or loss-of-signal activity can be used to understand regulation of transcription factor activity. To generalize the intended target to other relatable targets, this assay endpoint is annotated to the dna binding intended target family, where the subfamily is basic leucine zipper.
A total of 1060 chemcials from the ToxCast library were tested in eight-point concentration-response experiments. Cell culture and cytotoxicity assays were conducted at Thermo Fisher Scientific's Custom Services facility (Madison, WI). A single lot of human HepaRG cells (Thermo Fisher Scientific, Frederick, MD) was used for the cell culture experiments. 96-well format collagen type I coated plates of human HepaRG cells were prepared using established methods. Briefly, cryopreserved HepaRG cells were thawed, plated at a density of approximately 100,000 cells/well in HepaRG Thaw, Plate, and General Purpose media (HPRG770, Thermo Fisher Scientific), and incubated for 48 hours. 0.5% DMSO was selected as vehicle control to balance the requisite need of DMSO in HepaRG cultures to maintain differentiation (for example, baseline metabolism, proportions of hepatocytes vs. cholangiocytes), while enabling further hepatic receptor pathway activation (for example, PXR and CAR) in response to chemical exposure. 48 hours after plating, the culture medium was replaced with HepaRG Serum-Free Incudtion Media. Cells were exposed to each test chemical in duplicate and maintained in CO2 incubators for another 48 hours. Chemical plates were thawed to room temperature and 200x concentrations of treatment groups were prepared. 8-point conentration-reponse curves were made with the highest exposure at 100 uM, followed by half-log dilutions, all in 0.5% DMSO. Each test plate contained variouse controls, induction positive controls (1mM phenobarbital), cytotoxicity positive controls ([…] aflatoxin B1), vehicle controls (0.5% DMSO), and total lysis controls (0.5% DMSO). Cell morphology images were taken using an Essen IncuCyte FLR automated microscope, with six 96-well plates imaged in about 24 minutes. Images were captured and exported and JPEG files. Spent culture media was transfered to black-well plates for the LDH assay, and remaining media was sorted at -80 C for later use. Cells were treated with RLT buffer and frozen until shipped for gene expression analysis. Total RNA was isolated from the cell suspension in 75 uL of Buffer RLT (Qiagen, Germantown, MD 20874) by Quintiles/Expression Analysis (Durham, NC) using a custom isolation procedure. Total RNA from each plate well was transferred to a preamplification plate. Fluidigm's 96.96 Dynamic ArrayTM (Fluidigm, Amsterdam, the Netherlands) technology was used for gene expression analyses by quantitative reverse transcription polymerase chain reaction (qRT-PCR, performed by Quintiles/Expression Analysis, Durham, NC)89. Standard TaqManTM Assays (Applied Biosystems/ThermoFisher Scientific, Foster City, CA) were used to assess the expression of 93 genes selected based on their selectivity and sensitivity to important hepatic receptors known to be modulated by environmental chemicals; importance in human hepatocyte functionality; and hepatotoxicity. […]
On to `CCCCC=O`, for which the call was inactive. On the same count and under the same terms, under `CCC(C)c1ccccc1O` (stereo unspecified) stands “inactive”. Take `O=C(CCCN1CCC(O)(c2ccc(Cl)cc2)CC1)c1ccc(F)cc1`: the AC50 (as a rule, the concentration giving half of the maximal activity seen) is 73.9 µM (active). In the case of `CN(C)CCOC(c1ccccc1)c1ccccc1`, the compound was called inactive.

With `CCCCCCCCCCCCCCC`, the compound was classed as inactive. `CCCCCCCCCCCCOS(=O)(=O)O`: the AC50 was 71.9 µM (active).

Turning to `CS(=O)(=O)c1ccc([C@@H](CC2CCCC2)C(=O)Nc2cnccn2)cc1Cl`, the AC50 is 71.2 µM (active). In the case of `Cc1[nH]nc2c1N=C(c1ccccc1Cl)c1cc([N+](=O)[O-])ccc1N2`, the outcome was inactive. For `CCCCc1oc2ccccc2c1C(=O)c1cc(I)c(OCCN(CC)CC)c(I)c1`, the AC50 is 56.8 µM (active).

For the compound `CN(Cc1cnc2nc(N)nc(N)c2n1)c1ccc(C(=O)N[C@@H](CCC(=O)O)C(=O)O)cc1`, the compound was classed as inactive. For `N=C(N)c1ccc(OCCCCCOc2ccc(C(=N)N)cc2)cc1`, the AC50 is 3.45 µM (active).

Turning to `OCC(CO)(CBr)CBr`, the compound was classed as inactive. `O=C1NS(=O)(=O)c2ccccc21`: the result was inactive. On the same count and under the same terms, to `CC(=O)Nc1ccc(O)cc1` belongs “inactive”; to `O=C(c1ccccc1)c1ccccc1`, “inactive”.

For the compound `CCCCC(CC)C(=O)O` (stereo unspecified), the result was inactive.
